Source: paper PMC4336329 (PLoS ONE, 2015)
Hit rate of the full screen: of about 310,000 compounds, about 14,000 (4.5%) showed an effect of 50% or more. The effect is printed as a negative number. The sample holds strong results, similar compounds and a random draw of the others, so the mix is not that of the screen.

What follows are molecules tested against human ether-à-go-go-related gene (hERG) potassium channel (human, UniProt Q12809) (assay: primary screen, population patch clamp on CHO cells stably expressing hERG; higher = less effect of the substance).
human ether-à-go-go-related gene (hERG) potassium channel, sequence (Q12809 whole entry, looked up): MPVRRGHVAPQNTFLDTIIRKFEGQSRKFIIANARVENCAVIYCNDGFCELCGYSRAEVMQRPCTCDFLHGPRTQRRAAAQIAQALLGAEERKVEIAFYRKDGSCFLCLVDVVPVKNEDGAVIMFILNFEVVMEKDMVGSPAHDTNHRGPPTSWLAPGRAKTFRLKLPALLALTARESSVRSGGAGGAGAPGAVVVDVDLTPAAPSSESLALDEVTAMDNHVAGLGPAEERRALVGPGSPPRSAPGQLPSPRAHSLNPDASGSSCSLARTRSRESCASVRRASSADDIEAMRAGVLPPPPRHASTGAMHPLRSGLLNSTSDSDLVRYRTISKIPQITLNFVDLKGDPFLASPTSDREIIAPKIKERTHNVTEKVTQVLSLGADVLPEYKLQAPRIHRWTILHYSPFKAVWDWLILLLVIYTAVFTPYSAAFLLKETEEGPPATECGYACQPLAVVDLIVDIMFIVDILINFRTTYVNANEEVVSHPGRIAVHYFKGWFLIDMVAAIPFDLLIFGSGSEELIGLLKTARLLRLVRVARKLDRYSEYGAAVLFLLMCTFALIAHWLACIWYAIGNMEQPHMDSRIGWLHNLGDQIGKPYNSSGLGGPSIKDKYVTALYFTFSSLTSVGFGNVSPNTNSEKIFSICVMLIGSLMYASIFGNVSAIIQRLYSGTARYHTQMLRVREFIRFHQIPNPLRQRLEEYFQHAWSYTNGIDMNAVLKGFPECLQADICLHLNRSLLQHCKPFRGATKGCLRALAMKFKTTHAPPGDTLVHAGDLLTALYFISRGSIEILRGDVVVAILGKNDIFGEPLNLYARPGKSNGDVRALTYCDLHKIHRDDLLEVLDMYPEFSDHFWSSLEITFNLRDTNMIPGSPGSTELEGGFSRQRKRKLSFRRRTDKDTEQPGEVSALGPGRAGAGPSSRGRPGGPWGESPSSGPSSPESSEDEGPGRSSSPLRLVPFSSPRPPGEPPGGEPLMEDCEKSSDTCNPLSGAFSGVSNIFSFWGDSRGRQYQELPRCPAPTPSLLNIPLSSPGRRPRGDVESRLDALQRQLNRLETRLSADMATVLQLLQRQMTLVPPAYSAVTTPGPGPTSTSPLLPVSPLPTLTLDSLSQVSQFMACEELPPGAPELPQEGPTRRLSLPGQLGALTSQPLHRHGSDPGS
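Note: peak tail current of the secondary pulse compared with the same well before compound.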

| Compound | hERG current change (%, negative = inhibition) at 10uM [%] |
| --- | --- |
| O=C(NCCO)/C(=C\c1ccc(Br)cc1)NC(=O)c1cccs1 | -3.91 |
| OCC1(Cc2ccccc2)CCCN(Cc2cn[nH]c2-c2ccccc2)C1 (centres unmarked) | -16.4 |
| CC(=O)c1cc(C#N)c(Oc2ccc(F)cc2)nc1C | 13.7 |
| O=C(CN1CCc2ccccc2C1)Nc1ccccc1C(=O)NC1CC1 | -24.5 |
| Cc1cccn2c(=O)c3cc(C(=O)NCc4ccc(F)cc4)c(=N)n(CC4CCCO4)c3nc12 (centres unmarked) | -74 |
| Cc1ccn2c(CNC(C)c3cn(C)nc3C)c(C(=O)N3CCCCCC3)nc2c1 (centres unmarked) | 0.193 |
| Cc1ccc(CNc2ncc(-c3ccccc3)n2C)o1.O=C(O)C(=O)O | -37 |
| CC(C)C(OC(=O)CN1C(=O)COc2ccccc21)C(=O)NC1CCCCC1 (centres unmarked) | -9.89 |
| Cc1ccc(OCC(=O)Nc2cc(-c3nn4c(C)nnc4s3)ccc2C)cc1 | -24.7 |
| COc1ccc([N+](=O)[O-])cc1N(CC(O)Cn1nnc2ccccc21)S(=O)(=O)c1ccc(C)cc1 (centres unmarked) | -29.4 |
| O=C(COC(=O)c1ccccc1Br)Nc1ccccc1F | -21 |
| O=C(NCc1cccc(Cl)c1)C1CCCN(c2ncnc3c2nc2n3CCCCC2)C1 (centres unmarked) | -73.5 |
| COc1ccc(OC)c(S(=O)(=O)N(C)CC(=O)N2CCOCC2)c1 | 11.3 |
| COc1cc(OC)c(NC2=NCCCCC2)cc1Cl | -0.664 |
| CC(=O)Nc1ccc(S(=O)(=O)N2CCN(c3cc(C)nc4ccccc34)CC2)cc1 | -88.5 |
| O=C(CN1CCCC1)Nc1ccccc1Sc1ccccc1 | -13.5 |
| COc1ccc(CNC(=O)C(=O)NCC2OCCN2S(=O)(=O)c2ccc(F)cc2)cc1 (centres unmarked) | -3.41 |
| Fc1ccc(N2CCN(Cc3ccc4c(c3)OCO4)CC2)cc1 | -51.3 |
| COc1cc(OC)c(S(=O)(=O)NC(C)C)cc1S(=O)(=O)NC(C)C | 2.64 |
| CC(C)(C)c1ccc(COc2ccsc2C(=O)O)cc1 | -6.72 |
| Cc1ccc(C(=O)Nc2ccc(Cl)cc2C(=O)c2ccccc2)cc1 | 17.1 |

| Compound | hERG current change (%, negative = inhibition) at 10uM [%] |
| --- | --- |
| COc1ccccc1N(CC(=O)Nc1ccc(F)c(F)c1)S(C)(=O)=O | -1.01 |
| Cc1ccc(S(=O)(=O)Nc2cccc(C(=O)N3CCCC3)c2)cc1F | -0.933 |
| CNC(=O)c1cc2cc(Br)ccc2s1 | 10.1 |
| CCn1c2ccccc2c2nnc(SCCN3CCCCC3)nc21 | -39.1 |
| CCOC(=O)C1CCN(C(=O)c2cc(-c3ccncc3)nc3ccccc23)CC1 | -67.2 |
| CCN(CC)S(=O)(=O)c1ccc(NC2CCN(Cc3ccccc3)CC2)nc1 | -57.9 |
| CCC(C)NC(=O)CSc1nc2c(sc3ccccc32)c(=O)n1CCCN1CCOCC1 (centres unmarked) | -53.4 |
| N#Cc1ccc(CSc2nnc(-c3cccnc3)n2-c2ccccc2)cc1 | -71.2 |
| O=C(NCc1ccco1)c1ccc(OCC2CCCO2)cc1 (centres unmarked) | -23.2 |
| CCOc1ccc(S(=O)(=O)N2CCC(C(=O)NCCN3CCOCC3)CC2)cc1C | 1.77 |
| CC(=O)n1c(=O)c2ccccc2c(=O)n1-c1ccccc1 | 3.89 |
| CCOC(=O)C1CCN(C(=O)CN(c2ccc3c(c2)OCCO3)S(=O)(=O)c2ccccc2)CC1 | -53.1 |
| Cc1ccc(-n2nc(C)c(NS(=O)(=O)c3ccccc3)c2C)cc1C | -16.9 |
| O=C(c1cc([N+](=O)[O-])ccc1N1CCOCC1)N1CCN(c2ccccc2)CC1 | -32.3 |
| CCNC(=O)NC(=O)CN(C)c1ccccc1 | 10.5 |
| COc1ccc(NC(=O)c2ccc(Cl)nc2)cc1S(=O)(=O)N1CCCCC1 | -59 |
| O=C(CN1C(=O)NC2(CCCCCCC2)C1=O)NCc1cccs1 | 7.8 |
| COCc1cc(C)nc2sc(C(=O)Nc3ccc(OC)cc3)c(N)c12 | 12.5 |
| O=C(Cn1[nH]c(=O)c2ccccc2c1=O)OCC(=O)c1ccccc1Cl | -0.463 |
| Nc1ccc2sc(N)nc2c1 | 12.2 |
| CCOC(=O)c1ccc(NC(=O)CCSCCc2ccccn2)cc1 | 0.702 |

| Compound | hERG current change (%, negative = inhibition) at 10uM [%] |
| --- | --- |
| CCC1(c2ccccc2)NC(=O)N(CC(=O)Nc2ccccc2N2CCCCC2)C1=O (centres unmarked) | -15.8 |
| COc1ccc(N2CCN(S(=O)(=O)CCNC(=O)C3CCCCC3)CC2)cc1 | 5.98 |
| Cc1ccc(NC(=O)C(C)Sc2nc(-c3ccccc3)cc(=O)[nH]2)cc1 (centres unmarked) | 20.8 |
| CC(=O)c1cccc(CN2CCN(Cc3ccccc3)C(CCO)C2)c1 (centres unmarked) | -1.84 |
| Cc1nn(CC(=O)NCCN2CCCCC2C)c(=O)c2cc(-c3ccccc3)nn12 (centres unmarked) | -48.4 |
| CCOc1ccc(OCC)c(NC(=O)C2CCN(S(=O)(=O)c3c(C)[nH]c(=O)[nH]c3=O)CC2)c1 | 7.51 |
| C/C(=N/NC(=O)c1cc(C(C)C)[nH]n1)c1cccs1 | 7.16 |
| O=[N+]([O-])c1cccc(Cl)c1NCCNc1ncc(C(F)(F)F)cc1Cl | 15.6 |
| CC(=O)c1sc(NC(=O)C(C)C)nc1C | -0.878 |
| C=CCn1c(SCC(=O)Nc2ccc(C(=O)OCC)cc2)nnc1-c1cccs1 | 16.7 |
| Cc1ccc(OCCSc2nnc(-c3cccs3)n2C)cc1 | -37 |
| COc1ccc(CCNCc2ccc(OCc3ccccc3)cc2)cc1 | -41.6 |
| CCN(CC)CCCNC(=O)C1CCC(CNS(=O)(=O)c2c(C)cc(C)cc2C)CC1 (centres unmarked) | -13.5 |
| O=C(CSc1nc(-c2ccccc2)cs1)NCc1ccco1 | -14.9 |
| COc1ccc(C(=O)NCCNc2nc3ccc(C)cc3cc2C#N)cc1 | 4.99 |
| Cc1cccc(CCNC(=O)C2CCC(=O)N(Cc3ccc(Cl)cc3)C2)n1 (centres unmarked) | 5.05 |
| Cc1cc(C[n+]2cc(Br)ccc2N)c2ncccc2c1.[Br-] | -68 |
| O=C(CSc1ncccn1)NCc1ccc(Cl)cc1 | 4.02 |
| CN(C)S(=O)(=O)c1cc(NC(=O)Cn2ccsc2=N)ccc1Cl.Cl | -56.3 |
| C[C@H]1CN=C(Nc2ccccc2)N1CCC1CCCCC1 | -46.8 |
| CC(=O)OCc1cc(-c2nc3ccccc3[nH]c2=O)nn1-c1ccc(Cl)cc1 | 18 |

| Compound | hERG current change (%, negative = inhibition) at 10uM [%] |
| --- | --- |
| O=C(Cn1nnc(-c2ccccc2)n1)NNC(=O)c1ccc(Br)cc1 | 17.6 |
| Cc1cccc(N2CCN(CC(=O)Nc3ccc(-n4cnnn4)cc3)CC2)c1C | 12.8 |
| COC(=O)C(Cc1ccccc1)NC(=O)c1ccc(C)cc1 (centres unmarked) | 5.08 |
| COc1ccc(-c2csc(N(CCCN(C)C)C(=O)c3ccccc3Cl)n2)cc1.Cl | -67.3 |
| CC1CC(C)CN(CC(=O)N2CCCc3c2c(=O)oc2ccc(OCc4ccccc4)cc32)C1 (centres unmarked) | -4.71 |
| CCN(CC)C(=O)C1CCCN(Cc2ccc3ccccc3c2)C1 (centres unmarked) | -19 |
| CCCc1cc(NCCCCO)n2c(nc3ccccc32)c1C#N | -53.1 |
| Cc1ccc(-n2c(-c3ccccc3)n[nH]c2=S)cc1 | 15.6 |
| Cc1cc(S(=O)(=O)NCc2cccnc2)ccc1F | -3.24 |
| Cc1ccc(C)c(OCCC(=O)NCCc2ccc(Cl)cc2)c1 | 21.6 |
| OC1(c2ccc3c(c2)OCO3)CCN(Cc2ccccn2)CC1 | -6.96 |
| c1cc2c3c(cccc3c1)C(N1CCCCC1)=N2 | -66.2 |
| COc1ccc(-n2cnnc2SCC(=O)Nc2cc(S(=O)(=O)N3CCCCC3)ccc2C)cc1 | -84 |
| N#CCCn1cc(C(=O)Nc2ccc([N+](=O)[O-])cc2)c(-c2ccc3c(c2)OCCO3)n1 | -72.8 |
| Cc1ccc(-n2c(SCC(=O)OC(C)C)nnc2-c2ccco2)cc1 | -37.7 |
| CC(C)(C)NC(=O)/C=C/c1cccc(C(F)(F)F)c1 | -8.66 |
| Fc1cccc(Cl)c1-c1nnc2ccc(C(F)(F)F)cn12 | 10.9 |
| c1csc(CNc2ncnc3nc[nH]c23)c1 | -2.79 |
| CN(C)CCN(C(=O)/C=C/c1cccs1)c1nc2c(F)cc(F)cc2s1.Cl | -47.8 |
| COc1cccc(N2CCN(S(=O)(=O)c3cc4c(cc3Cl)NC(=O)CO4)CC2)c1 | 12 |
